Values without a mark were called inactive. Inconclusive results are not listed. The source made the active and inactive calls. Unless noted, the call rests on the fitted dose curve; in most records, active means well fitted curve in the direction sought with a large enough effect in the repeat runs; inconclusive means weak or mixed curves; inactive means no such curve, though single readings can be large; an effect the other way counts as inactive or inconclusive.

The target in assay [1] is Progesterone receptor (Homo sapiens) (UniProt P06401). Briefly: qHTS assay to identify small molecule agonists of the progesterone receptor (PR) signaling pathway (AID 1346784; calls by dose curve; further: nearly all actives have a fitted effect of over 30% in size). In short, it runs like this: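 Reporter assay, GripTite PR-UAS-bla HEK 293T cells: 16 hr exposure to DMSO-dissolved compounds at 37C, 5% CO2, in steroid-depleted (2% charcoal-stripped FBS) medium; beta-lactamase measured by FRET fluorescence.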

The target is the same in assay [2]. Kind of assay: qHTS assay to identify small molecule antagonists of the progesterone receptor (PR) signaling pathway (AID 1346795; active means well fitted inhibition curve with a large enough effect in the signal ratio in the repeat runs, not every such curve was filed as active; the % refers to the signal ratio). The essentials:
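Stimulus R5020 at 1 nM final; cells HEK293T PR-UAS-bla; medium with 2% charcoal-stripped FBS; compound exposure 16 hr at 37C, 5% CO2; detection by FRET beta-lactamase substrate, 2 hr, room temperature.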

A short description of assay [3]: qHTS assay to identify small molecule antagonists of the progesterone receptor (PR) signaling pathway - cell viability counter screen (AID 1346798). Further: series mostly up to about 92 µM; nearly all actives have a fitted effect of over 50% in size. In short, it runs like this:
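In the same plates used for the beta-lactamase readout, cell viability of compound- and R5020-treated PR-UAS-bla HEK293T cells (16 hr, 37C) was assessed by CellTiter-Glo luminescence.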

Assay [4] in a line: qHTS assay to identify small molecule antagonists of the TGF-beta/Smad signaling pathway - cell viability counter screen (AID 1346824). Further: nearly all actives have a fitted effect of over 50% in size. The essentials: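 SBE-bla HEK 293T cells were plated overnight at 37 C, then given compounds in DMSO plus TGF-beta1 (added as 0.25 ng/mL solution) for 5 hr. After the bla read, CellTiter-Glo was added to the same wells and luminescence read after 30 min at room temperature.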

A short description of assay [5]: qHTS assay to identify small molecule agonists of the TGF-beta/Smad signaling pathway - cell viability counter screen (AID 1346829). Further: top concentration of the series differs between compounds; nearly all actives have a fitted effect of over 45% in size. The essentials: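 Luminescence from CellTiter-Glo, read after a 30 min room-temperature incubation, gives cell viability of SBE-bla HEK 293T cells treated 5 hr with compounds at 37 C.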
Assay [6] is described as follows: qHTS assay to identify small molecule agonists of the TGF-beta/Smad signaling pathway (AID 1346859; active means well fitted activation curve with a large enough effect in the signal ratio in the repeat runs, not every such curve was filed as active; the % refers to the signal ratio; further: series mostly up to about 77 µM). The essentials:
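Screening used HEK 293T SBE-bla cells at 4,000/well. Test agents: 5 hr, 37 C. Detection: FRET substrate, 2 hr RT, then excitation 405 nm with emissions at 460 and 530 nm.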

For assay [7], the target named is Thyrotropin-releasing hormone receptor (Homo sapiens) (UniProt P34981). Kind of assay: qHTS assay to identify small molecule antagonists of the thyrotropin-releasing hormone receptor (TRHR) signaling pathway (AID 1346877; active means well fitted inhibition curve with a large enough effect in the repeat runs, not every such curve was filed as active; further: series mostly up to about 51 µM). The essentials:
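In this cell-based calcium flux format, HEK293 cells expressing TRHR received test compound for 5 min before the agonist TRH (1 nM final). Dye loading lasted 2 h at 37 °C.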

For assay [8] the target is unchanged. Briefly: qHTS assay to identify small molecule agonists of the thyrotropin-releasing hormone receptor (TRHR) signaling pathway (AID 1346891; calls by dose curve; further: series mostly up to about 58 µM). In short, it runs like this: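 Readout was intracellular calcium fluorescence in TRHR-Hek293 cells. Cells were incubated 18 h, dye-loaded 2 h at 37 °C, and treated with compound in agonist mode.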
A short description of assay [9]: Human pregnane X receptor (PXR) small molecule agonists, qHTS cell viability counter screen (AID 1346977). Further: nearly all actives have a fitted effect of over 50% in size. In short, it runs like this: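 In each well, the PXR reporter HepG2 line was checked for viability: CellTiter-Fluor reagent added 23hr post-dosing, fluorescence read after 1hr incubation at 37C.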
A short description of assay [10]: Caspase-3/7 induction in HepG2 cells by small molecules, qHTS assay (AID 1346978). Further: nearly all actives have a fitted effect of over 15% in size. The essentials:
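Wild-type HepG2 cells (2,000/well) were settled 5 h at 37 C, 5% CO2, then exposed to compounds in DMSO for 17 h. Caspase-3/7 activity was read by luminescence 30 min after adding Caspase-Glo 3/7 reagent at room temperature.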

Assay [11] can be described thus: Caspase-3/7 induction in CHO-K1 cells by small molecules, qHTS cell viability counter screen (AID 1346979). Further: nearly all actives have a fitted effect of over 35% in size. In short, it runs like this: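 Following a 5hr settling period, CHO-K1 cells at 1,500 per well received DMSO-dissolved compounds. Cell viability was quantified 16hr later by CellTiter-Fluor fluorescence, measured after 1hr with reagent at 37C.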
Assay [12] can be described thus: Caspase-3/7 induction in CHO-K1 cells by small molecules, qHTS assay (AID 1346980). Further: nearly all actives have a fitted effect of over 15% in size. The essentials:
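Wild-type cells were seeded at 1,500 per well and settled 5 hr at 37 C, 5% CO2, then exposed to DMSO-dissolved compounds for 17 hr. Caspase-Glo 3/7 reagent was added, and luminescence was read after 30min at room temperature.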

Assay [13] can be described thus: Caspase-3/7 induction in HepG2 cells by small molecules, qHTS cell viability counter screen (AID 1346981). Further: series mostly up to about 92 µM; nearly all actives have a fitted effect of over 30% in size. In short, it runs like this: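 Counter screen for cytotoxicity: HepG2 exposed 16 hr to compounds, then CellTiter-Fluor viability signal (fluorescence, 1 hr reagent incubation).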
Assay [14] has as its target Nuclear receptor subfamily 1 group I member 2 (Homo sapiens) (UniProt O75469). Kind of assay: Human pregnane X receptor (PXR) small molecule agonists, qHTS assay (AID 1346982). Further: nearly all actives have a fitted effect of over 35% in size. Further: potency means the concentration at half of the fitted maximal effect. In short, it runs like this:
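Luminescence (ONE-Glo, 30 min RT) after 24 hr compound exposure of PXR-Luc HepG2 cells; cells rested 5 hr post-plating in 5% charcoal-stripped FBS medium.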

For assay [15], the target named is Cytochrome P450 2D6 (Homo sapiens) (UniProt P10635). Briefly: Cytochrome P450 Family 2 Subfamily D Member 6 (CYP2D6) small molecule antagonists: luciferase reporter qHTS assay (AID 1671196). Further: nearly all actives have a fitted effect of over 50% in size. Further: potency means the concentration at half of the fitted maximal effect. The essentials:
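Inhibition of CYP2D6 was gauged by loss of luminescence, since light produced tracks the luciferin generated from a proluciferin substrate. A 10 min room-temperature preincubation preceded 1 h NADPH-supported turnover.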

The nature of assay [16]: qHTS assay to identify small molecule agonists of the progesterone receptor (PR) signaling pathway - cell viability counter screen (AID 1346799; calls by dose curve; further: nearly all actives have a fitted effect of over 45% in size). The essentials:
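Multiplexed viability read: CellTiter-Glo luminescence, 30 min RT, following LiveBLAzer FRET measurement on PR-UAS-bla HEK293T cells exposed to compounds 16 hr.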

The target of assay [17] is Nuclear receptor subfamily 1 group I member 2 (Rattus norvegicus) (UniProt Q9R1A7). Kind of assay: Rat pregnane X receptor (rPXR) activation by small molecules, qHTS assay (AID 1346983). Further: nearly all actives have a fitted effect of over 20% in size. Conditions: rPXR luciferase reporter cells, One-Glo luminescence, 24 h; max activation: stronger effect = higher value. The essentials: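 Cell-based rPXR luciferase reporter assay, 2,000 cells per well, rested 5hr at 37 C before compound addition in DMSO, then 24 hr at 37 C. One-Glo reagent was added and luminescence read after 30 min at room temperature.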

In assay [18] the target is Nuclear receptor subfamily 1 group I member 2 (Homo sapiens) (UniProt O75469). Kind of assay: CYP3A4 induction through human pregnane X receptor (PXR) by small molecules, qHTS assay (AID 1346984). Further: nearly all actives have a fitted effect of over 40% in size. The essentials:
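DPX-2 reporter cells; 24h cpd, 37C; Luciferin-IPA 3uM final x3h; One-Glo 30 min RT; lumi read.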

In assay [19] the target is Cytochrome P450 2C19 (Homo sapiens) (UniProt P33261). Kind of assay: Cytochrome P450 Family 2 Subfamily C Member 19 (CYP2C19) small molecule antagonists: luciferase reporter qHTS assay (AID 1671197). Further: nearly all actives have a fitted effect of over 65% in size. Further: potency means the concentration at half of the fitted maximal effect. In short, it runs like this:
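CYP2C19 P450-Glo, 1536-well qHTS. Cpd + enzyme/proluciferin substrate 10 min RT; + NADPH regen, 37C 1 h; stop with luciferin detection reagent, 20 min RT, luminescence (RLU). Pos ctrl ketoconazole.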
On the % scale 0 is the no-effect control and ±100 the full control effect.

Cytochrome P450 2C19 (Homo sapiens), sequence (P33261 whole entry, looked up): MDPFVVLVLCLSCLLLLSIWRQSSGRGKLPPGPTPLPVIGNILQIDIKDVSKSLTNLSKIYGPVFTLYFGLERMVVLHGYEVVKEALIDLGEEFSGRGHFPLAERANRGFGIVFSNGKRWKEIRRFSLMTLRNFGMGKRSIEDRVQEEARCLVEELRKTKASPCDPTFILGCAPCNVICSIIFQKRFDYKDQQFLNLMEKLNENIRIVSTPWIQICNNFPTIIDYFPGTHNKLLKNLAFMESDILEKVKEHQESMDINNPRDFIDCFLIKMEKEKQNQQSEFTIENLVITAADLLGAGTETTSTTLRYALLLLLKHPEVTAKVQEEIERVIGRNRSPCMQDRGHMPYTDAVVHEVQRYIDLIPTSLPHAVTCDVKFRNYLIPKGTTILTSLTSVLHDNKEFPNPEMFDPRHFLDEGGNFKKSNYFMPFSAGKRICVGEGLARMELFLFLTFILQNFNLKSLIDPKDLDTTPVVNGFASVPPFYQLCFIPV
Cytochrome P450 2D6 (Homo sapiens), sequence (P10635 whole entry, looked up): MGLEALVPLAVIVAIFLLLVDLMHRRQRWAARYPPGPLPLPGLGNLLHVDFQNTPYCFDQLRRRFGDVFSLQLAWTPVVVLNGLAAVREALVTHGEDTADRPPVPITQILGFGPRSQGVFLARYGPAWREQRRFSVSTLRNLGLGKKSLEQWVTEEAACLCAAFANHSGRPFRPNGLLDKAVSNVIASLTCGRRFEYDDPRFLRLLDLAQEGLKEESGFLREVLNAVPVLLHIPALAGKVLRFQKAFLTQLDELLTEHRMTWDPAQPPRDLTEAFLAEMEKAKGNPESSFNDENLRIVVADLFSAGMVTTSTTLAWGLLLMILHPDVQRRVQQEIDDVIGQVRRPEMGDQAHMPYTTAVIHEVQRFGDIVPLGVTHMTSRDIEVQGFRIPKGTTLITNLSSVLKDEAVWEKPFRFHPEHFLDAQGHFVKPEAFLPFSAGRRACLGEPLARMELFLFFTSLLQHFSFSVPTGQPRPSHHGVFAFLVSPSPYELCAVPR
Nuclear receptor subfamily 1 group I member 2 (Homo sapiens), sequence (O75469 whole entry, looked up): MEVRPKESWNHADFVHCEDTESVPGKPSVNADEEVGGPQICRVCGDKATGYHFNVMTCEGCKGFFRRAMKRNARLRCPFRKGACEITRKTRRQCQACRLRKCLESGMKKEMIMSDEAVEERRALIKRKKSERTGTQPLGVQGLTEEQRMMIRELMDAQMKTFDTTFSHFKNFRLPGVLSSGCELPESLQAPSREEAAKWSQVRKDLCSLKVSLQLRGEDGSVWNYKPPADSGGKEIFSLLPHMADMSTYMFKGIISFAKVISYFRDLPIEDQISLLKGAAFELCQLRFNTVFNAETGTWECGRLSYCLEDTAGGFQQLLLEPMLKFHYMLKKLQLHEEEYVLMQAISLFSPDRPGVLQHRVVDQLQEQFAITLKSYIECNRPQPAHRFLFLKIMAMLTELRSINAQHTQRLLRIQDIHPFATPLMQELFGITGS
Progesterone receptor (Homo sapiens), sequence (P06401 whole entry, looked up): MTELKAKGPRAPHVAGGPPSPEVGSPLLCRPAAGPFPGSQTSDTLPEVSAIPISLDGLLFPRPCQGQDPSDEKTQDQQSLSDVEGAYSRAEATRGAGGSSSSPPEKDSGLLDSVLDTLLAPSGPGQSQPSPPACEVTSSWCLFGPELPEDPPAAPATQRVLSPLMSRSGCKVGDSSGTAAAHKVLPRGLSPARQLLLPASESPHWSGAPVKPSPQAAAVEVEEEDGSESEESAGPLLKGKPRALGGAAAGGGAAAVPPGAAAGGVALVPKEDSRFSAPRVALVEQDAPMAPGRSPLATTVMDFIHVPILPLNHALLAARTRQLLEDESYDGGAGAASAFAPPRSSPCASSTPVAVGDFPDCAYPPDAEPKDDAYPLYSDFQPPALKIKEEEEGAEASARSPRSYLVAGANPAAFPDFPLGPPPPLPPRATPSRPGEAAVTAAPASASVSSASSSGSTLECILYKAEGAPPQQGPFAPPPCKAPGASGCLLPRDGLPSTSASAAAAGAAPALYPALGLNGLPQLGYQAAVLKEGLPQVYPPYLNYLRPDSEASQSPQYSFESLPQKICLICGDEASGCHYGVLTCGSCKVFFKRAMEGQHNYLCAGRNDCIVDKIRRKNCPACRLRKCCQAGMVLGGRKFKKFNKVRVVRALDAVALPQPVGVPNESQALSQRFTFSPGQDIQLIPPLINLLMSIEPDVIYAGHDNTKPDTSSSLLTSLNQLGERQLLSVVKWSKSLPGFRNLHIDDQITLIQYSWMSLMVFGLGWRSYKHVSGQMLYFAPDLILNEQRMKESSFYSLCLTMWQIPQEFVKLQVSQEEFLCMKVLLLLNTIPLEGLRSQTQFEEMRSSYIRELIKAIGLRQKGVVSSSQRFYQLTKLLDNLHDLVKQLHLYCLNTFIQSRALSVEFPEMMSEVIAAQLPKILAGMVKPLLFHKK
Thyrotropin-releasing hormone receptor (Homo sapiens), sequence (P34981 whole entry, looked up): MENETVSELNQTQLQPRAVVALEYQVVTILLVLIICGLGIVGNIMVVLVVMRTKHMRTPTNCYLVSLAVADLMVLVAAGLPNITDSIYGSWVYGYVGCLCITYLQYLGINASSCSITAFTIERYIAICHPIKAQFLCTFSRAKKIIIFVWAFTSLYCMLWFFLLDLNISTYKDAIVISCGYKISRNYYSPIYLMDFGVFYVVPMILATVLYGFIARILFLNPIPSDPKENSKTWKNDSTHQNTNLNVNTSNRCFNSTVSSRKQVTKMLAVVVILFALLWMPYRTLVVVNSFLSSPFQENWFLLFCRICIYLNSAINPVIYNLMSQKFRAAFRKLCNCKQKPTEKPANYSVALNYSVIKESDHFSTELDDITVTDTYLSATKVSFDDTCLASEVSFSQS
Nuclear receptor subfamily 1 group I member 2 (Rattus norvegicus), sequence (Q9R1A7 whole entry, looked up): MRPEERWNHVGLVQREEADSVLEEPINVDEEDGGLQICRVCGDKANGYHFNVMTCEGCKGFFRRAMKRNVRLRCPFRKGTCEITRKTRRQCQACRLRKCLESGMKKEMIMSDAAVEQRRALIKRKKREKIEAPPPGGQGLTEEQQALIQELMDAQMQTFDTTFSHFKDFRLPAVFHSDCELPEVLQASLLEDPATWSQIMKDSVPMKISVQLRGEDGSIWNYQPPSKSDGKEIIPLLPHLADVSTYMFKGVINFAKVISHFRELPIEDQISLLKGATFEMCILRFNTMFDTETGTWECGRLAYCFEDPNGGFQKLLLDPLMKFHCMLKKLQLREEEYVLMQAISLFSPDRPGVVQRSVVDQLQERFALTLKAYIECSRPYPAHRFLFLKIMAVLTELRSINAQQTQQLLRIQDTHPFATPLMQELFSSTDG

As for `CC(=O)/C(C)=C/C1C(C)=CCCC1(C)C` (stereo not drawn), the result in assay [1], in assay [6], in [7] and in [10] was inactive. Besides, the Potency result in assay [2], in assay [3], in [4], in [5], in assay [8] and in assay [9] was “inactive” each time. Moreover, the Potency result in assay [11], in [12], in [13], in [14] and in [15] was “inactive” each time.
As for `O=C(NS(=O)(=O)/C=C/c1cccs1)c1ccc(F)cc1Br`, the result in assay [1], in assay [6], in assay [7] and in assay [10] was inactive. The Potency entry in assay [2], in assay [3], in assay [16], in assay [5], in assay [8] and in assay [9] was “inactive” each time. In addition, the Potency result in [11], in assay [12] and in assay [15] was “inactive” each time. Also, in assay [14], the Potency was 30.6 µM (active).
As for `N=C(N=C(N)N)N1CCOCC1`, the molecule was classed as inactive in [1] and in [6]. The Potency result in [2], in assay [3], in assay [16], in [4], in assay [5] and in assay [9] was “inactive” in each case. Further, the Potency result in [11], in assay [12], in assay [13], in [14], in assay [18] and in assay [15] was “inactive” throughout. In addition, the max activation in assay [17] was -1.18%.
In the case of `CC(C)(C)C1CCCCC1O` (stereo not drawn), the outcome in [1] and in [6] was inactive. The Potency entry in assay [2], in [3], in assay [16], in assay [4], in [5] and in assay [12] was “inactive” each time. For the same molecule, the Potency result in [13], in assay [14], in assay [15] and in assay [19] was “inactive” in each case.
As for `COC(Cc1ccccc1)OC`, the outcome in assay [1], in assay [6], in assay [7] and in [10] was inactive. The Potency result in assay [2], in assay [3], in assay [16], in [5], in assay [9] and in assay [11] was “inactive” throughout. For the same molecule, the Potency result in assay [12], in assay [13], in assay [14], in assay [15] and in assay [19] was “inactive” in each case.
Take `c1ccc(CNCc2ccccc2)cc1`: the outcome in [1], in assay [6] and in [10] was inactive. Further, the Potency result in [2], in assay [3], in [16], in [4], in assay [5] and in [9] was “inactive” each time. The Potency entry in [11], in assay [12], in assay [13] and in assay [14] was “inactive” throughout. Also, the Potency in [15] was 1.12 µM (active); in [19] it was 6.33 µM (active).
Regarding `Cc1ccc(C(N)=O)cc1N`, the outcome in [1] and in assay [6] was inactive. In addition, the Potency entry in [2], in assay [3], in assay [16], in [4], in assay [5] and in [9] was “inactive” each time. Besides, the Potency result in assay [12], in assay [13], in assay [14] and in [15] was “inactive” in each case.

These data come from PubChem BioAssay (Tox21).
